A short description of test [1]: yeast TOR pathway RPL19A-GFP modulators, primary screen, cell-based, S. cerevisiae, multiplex flow cytometry (AID 1862; in the data active means percent of DMSO control GFP below about 86%;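 further: lower values mimic rapamycin by blocking the RPL19A rise seen in DMSO cells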). Conditions: S. cerevisiae RPL19A-GFP strain, flow cytometry fluorescence, 3 h; at 10 µM; stronger effect = lower value.
Test [2] can be described thus: modulators of MEP2-GFP levels in yeast, primary screen, S. cerevisiae, multiplex flow cytometry (AID 1867;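 active means GFP response, as percent of the DMSO control, above the screen-wide mean plus 3 SD, about 139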;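 further: median GFP channel fluorescence of barcode-gated MEP2-GFP cells measured by flow cytometry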). As to conditions: S. cerevisiae MEP2-GFP strain, 3 h, at 10 µM, stronger effect = higher value, 100% means same as DMSO wells. Background: A flow cytometer gives signals particle by particle.
The nature of test [3]: modulators of CIT2-GFP expression in yeast, primary screen, S. cerevisiae, GFP fusion, multiplex flow cytometry (AID 1870).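 Further: barcoded CIT2-GFP strain pooled with four other GFP strains with rapamycin as positive control; median GFP fluorescence per well over plate mean of DMSO wells so 100% = DMSO.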 Conditions: 3 h, at 10 µM, stronger effect = higher value.
A short description of test [4]: modulators of LAP4-GFP expression in yeast, primary screen, S. cerevisiae, multiplex flow cytometry (AID 1873;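 active means GFP signal, as percent of the solvent control, above the screen mean plus 3 SD, about 149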). Conditions: 3 h, at 10 µM, stronger effect = higher value.
A short description of test [5]: modulators of AGP1-GFP expression in yeast TOR pathway, primary screen, cell-based, multiplex flow cytometry, S. cerevisiae (AID 1887;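 active means GFP signal above the screen-wide mean plus 3 SD, that is over about 124.5% of the solvent control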;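 further: AGP1-GFP fusion strain of S. cerevisiae within a five-strain barcoded multiplex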). As to conditions: 3 h, at 10 µM, stronger effect = higher value.
Test [6] is described as follows: inhibitors of CD8+ T cell-vesicle binding, pilot screen, LFA-1/ICAM-1 modulator project, MLPCN validation set, flow cytometry (AID 2523;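 active means response below a set limit, under 55% cells CD8-positive and vesicle-bound, and CD8 cells' 90th-percentile brightness under 279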;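 on vesicle binding response: mean PE anti-B7-1 fluorescence of CD8+ cells relative to row control; 100% = QL9-loaded vesicles with DMSO vehicle in the same plate row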). As to conditions: 2C mouse CD8+ T cells, at 7 µM, stronger effect = lower value; double positive events: measured here: CD8+/vesicle+ event percentage.
For test [7], the target named is Integrin beta-1 (Homo sapiens) + Integrin alpha-4 (Homo sapiens) (UniProt P13612+P05556). The test can be described thus: inhibition of HUTS-21 binding to VLA-4, pilot screen, VLA-4 allosteric modulator project, U937 cells, HUTS-21 mAb, flow cytometry, validation set (AID 2674;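 active means inhibition above 50%, about 3 SD of the validation set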;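 further: antibody binding induced by the VLA-4 ligand LDV present at three times its Kd; 0% = LDV ligand with antibody and no compound and 100% = antibody without LDV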). As to conditions: HUTS-21 LIBS mAb binding, at 6.7 µM, stronger effect = higher value, binding induced by LDV ligand.

Test [8] in a line: superoxide lowering in aged yeast cells, pilot screen, validation compound set (AID 2706;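 active means superoxide response below 65% of plate, a cut near 3 SD across the whole screen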;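 further: yeast exposed to compound for one week at 30 degrees C before staining; 100% = mean of all compound wells on the same plate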). As to conditions: S. cerevisiae aging, superoxide DHE fluorescence; at 10 µM; stronger effect = lower value.
Test [9] deals with Beta-adrenergic receptor kinase 1 (Homo sapiens) (UniProt P25098). The test can be described thus: GRK2 binders displacing RNA aptamer, biochemical, validation, human GRK2, bead flow cytometry (AID 488806;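 active means aptamer binding inhibition above 30%, about 3 SD of noise from non-fluorescent compounds; inactive means inhibition at or below 30%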). Conditions: bead-bound GRK2, FAM-aptamer displacement, at 10 µM, stronger effect = higher value.
The target of test [10] is Beta-2 adrenergic receptor (Homo sapiens) (UniProt P07550). Nature of the test: beta2AR agonists driving receptor internalization, pilot screen, cell-based, FAP fluorogen, flow cytometry, validation set (AID 504459;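 active means percent response above 42, roughly 3 SD of non-fluorescent test compounds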;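 further: agonist-driven loss of surface beta2AR via internalization measured by FAP dye flow cytometry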). Conditions: Am2.2-beta2AR cells, FAP surface receptor flow cytometry; at 10 µM; stronger effect = higher value.
For test [11], the target named is AP-2 complex subunit beta (Homo sapiens) (UniProt P63010). Nature of the test: inhibitors of arrestin peptide binding to AP2, pilot screen, biochemical, validation set, GST-AP2 beads, flow cytometry (AID 504541;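 active means inhibition above 54%, about 3 SD of non-fluorescent compounds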;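 further: AP2 carries R879A mutation and is captured from E. coli lysate; bead-bound FITC arrestin peptide fluorescence measuring arrestin peptide binding to AP2; 0% = DMSO wells and 100% = excess unlabeled arrestin peptide control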). As to conditions: FITC arrestin peptide, at 10 µM, stronger effect = higher value, AP2 beta2 appendage fragment, R879A mutant.
A short description of test [12]: yeast V-ATPase proton transport modulators, S. cerevisiae, pHLuorin, HTS validation (AID 504600; in the data active means response above about 15%;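 further: plate controls were DMSO for no effect and reference compound for full effect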). Conditions: S. cerevisiae pHLuorin cytosolic pH, at 10 µM, stronger effect = higher value.
Test [13] relates to anti-desmoglein-3 scFv antibody binding to human DSG3. The test can be described thus: inhibitors of anti-DSG3 scFv binding to DSG3, pilot screen, biochemical, validation compound set, bead-based, flow cytometry (AID 588368;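 active means binding below the plate cutoff, the plate median minus 3 SD, with a reading above zero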;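 further: signal is the median channel fluorescence of bead-bound GFP antibody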). Conditions: Protein G beads, DSG3-Fc, scFv-GFP binding, at 10 µM, stronger effect = lower value.
Test [14] in a line: inhibitors of fungal efflux pumps CDR1, CDR2, MDR1, pilot screen, validation compound set, multiplex, phenotypic (AID 588506;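 active means efflux inhibition above 0.42, the validation set average plus 4 SD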;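 further: Nile Red retained in cells so higher fluorescence means more efflux inhibition; 0 = negative control wells and 1 = enniatin B 25 µM full block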). Conditions: S. cerevisiae pump-expressing triplex, Nile Red efflux flow cytometry; at 10 µM; stronger effect = higher value; the pumps come from Candida albicans.
In test [15] the target is ATP-binding cassette sub-family B member 6 (Homo sapiens) (UniProt Q9NP58). The test can be described thus: ABCB6 transporter inhibitors, pilot screen, K562-ABCB6 cells, flow cytometry, validation set (AID 588550;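 active means inhibition above the screen-wide mean plus 3 SD, about 51%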;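 further: 0% = DMSO wells and 100% = benzethonium chloride 70 µM positive control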). Conditions: K562-ABCB6 porphyrin accumulation, 1 h, at 10 µM, stronger effect = higher value.
Test [16] is described as follows: promoters of myeloid differentiation in arrested cells, primary screen, cell-based, GFP/MAC1 double positive, flow cytometry, validation set (AID 588685;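 active means differentiation response of at least 50%, scaled between solvent and reference control, from cells with both markers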;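 further: compound exposure lasts four days before antibody staining and flow analysis; 0% = DMSO wells and 100% = 5 µM fulvestrant positive control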). Conditions: ER-HoxA9 marrow cells, stronger effect = higher value, normalized: vehicle 0, fulvestrant 100.

Records with an inconclusive call do not appear. Calls of active or inactive are those of the source.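 How the source made its calls, unless noted: active means percent response above a set limit, the screen-wide mean plus 3 SD (cut at about 130% in these data); inactive means the rest.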

Sequence of AP-2 complex subunit beta (Homo sapiens) (P63010 whole entry, looked up, the tested form may be a part, one chain of several): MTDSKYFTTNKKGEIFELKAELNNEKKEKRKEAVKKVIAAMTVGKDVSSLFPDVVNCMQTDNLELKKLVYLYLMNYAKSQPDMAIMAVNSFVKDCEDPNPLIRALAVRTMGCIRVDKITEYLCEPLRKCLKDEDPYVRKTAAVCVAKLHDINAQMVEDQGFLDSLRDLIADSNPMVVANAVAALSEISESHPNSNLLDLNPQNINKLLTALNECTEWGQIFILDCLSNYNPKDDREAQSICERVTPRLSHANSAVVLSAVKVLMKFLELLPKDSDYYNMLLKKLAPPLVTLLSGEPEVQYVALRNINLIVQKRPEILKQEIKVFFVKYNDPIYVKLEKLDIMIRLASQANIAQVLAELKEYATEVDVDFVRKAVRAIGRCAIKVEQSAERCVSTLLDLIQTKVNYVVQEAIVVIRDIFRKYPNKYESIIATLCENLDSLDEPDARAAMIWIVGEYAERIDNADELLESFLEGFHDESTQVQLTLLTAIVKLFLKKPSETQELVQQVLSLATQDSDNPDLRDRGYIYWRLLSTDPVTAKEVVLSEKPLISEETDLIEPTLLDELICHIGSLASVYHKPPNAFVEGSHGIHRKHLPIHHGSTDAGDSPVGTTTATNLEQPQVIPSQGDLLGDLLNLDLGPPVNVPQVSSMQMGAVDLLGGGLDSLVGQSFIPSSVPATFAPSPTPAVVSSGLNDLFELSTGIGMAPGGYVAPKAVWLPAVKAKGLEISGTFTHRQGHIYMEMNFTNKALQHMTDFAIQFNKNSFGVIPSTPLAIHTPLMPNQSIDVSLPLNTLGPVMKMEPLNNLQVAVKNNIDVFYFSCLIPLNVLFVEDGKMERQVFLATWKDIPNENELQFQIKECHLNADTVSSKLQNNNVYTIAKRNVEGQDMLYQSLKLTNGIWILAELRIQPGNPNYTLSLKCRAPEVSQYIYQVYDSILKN
Sequence of Integrin beta-1 (Homo sapiens) + Integrin alpha-4 (Homo sapiens) (P05556 whole entry, looked up): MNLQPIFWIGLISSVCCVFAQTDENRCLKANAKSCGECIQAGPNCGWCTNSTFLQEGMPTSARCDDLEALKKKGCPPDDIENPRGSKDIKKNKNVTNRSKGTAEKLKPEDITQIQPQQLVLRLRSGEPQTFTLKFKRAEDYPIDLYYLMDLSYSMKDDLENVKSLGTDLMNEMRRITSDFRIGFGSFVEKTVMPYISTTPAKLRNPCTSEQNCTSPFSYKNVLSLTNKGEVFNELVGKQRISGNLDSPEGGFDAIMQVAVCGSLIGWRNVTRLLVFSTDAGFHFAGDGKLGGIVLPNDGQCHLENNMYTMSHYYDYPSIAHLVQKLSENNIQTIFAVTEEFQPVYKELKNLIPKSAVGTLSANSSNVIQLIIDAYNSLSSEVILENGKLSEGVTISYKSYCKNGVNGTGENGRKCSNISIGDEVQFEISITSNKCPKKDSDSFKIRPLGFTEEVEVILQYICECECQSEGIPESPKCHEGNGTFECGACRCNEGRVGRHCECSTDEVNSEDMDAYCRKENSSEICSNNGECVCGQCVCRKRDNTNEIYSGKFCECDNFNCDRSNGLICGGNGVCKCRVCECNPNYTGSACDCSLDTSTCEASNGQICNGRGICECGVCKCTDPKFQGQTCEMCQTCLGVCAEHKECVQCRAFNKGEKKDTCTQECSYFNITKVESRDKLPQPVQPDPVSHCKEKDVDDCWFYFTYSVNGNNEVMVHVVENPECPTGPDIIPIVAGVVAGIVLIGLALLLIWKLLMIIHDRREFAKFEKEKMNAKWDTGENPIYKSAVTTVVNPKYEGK
Sequence of Integrin beta-1 (Homo sapiens) + Integrin alpha-4 (Homo sapiens) (P13612 whole entry, looked up): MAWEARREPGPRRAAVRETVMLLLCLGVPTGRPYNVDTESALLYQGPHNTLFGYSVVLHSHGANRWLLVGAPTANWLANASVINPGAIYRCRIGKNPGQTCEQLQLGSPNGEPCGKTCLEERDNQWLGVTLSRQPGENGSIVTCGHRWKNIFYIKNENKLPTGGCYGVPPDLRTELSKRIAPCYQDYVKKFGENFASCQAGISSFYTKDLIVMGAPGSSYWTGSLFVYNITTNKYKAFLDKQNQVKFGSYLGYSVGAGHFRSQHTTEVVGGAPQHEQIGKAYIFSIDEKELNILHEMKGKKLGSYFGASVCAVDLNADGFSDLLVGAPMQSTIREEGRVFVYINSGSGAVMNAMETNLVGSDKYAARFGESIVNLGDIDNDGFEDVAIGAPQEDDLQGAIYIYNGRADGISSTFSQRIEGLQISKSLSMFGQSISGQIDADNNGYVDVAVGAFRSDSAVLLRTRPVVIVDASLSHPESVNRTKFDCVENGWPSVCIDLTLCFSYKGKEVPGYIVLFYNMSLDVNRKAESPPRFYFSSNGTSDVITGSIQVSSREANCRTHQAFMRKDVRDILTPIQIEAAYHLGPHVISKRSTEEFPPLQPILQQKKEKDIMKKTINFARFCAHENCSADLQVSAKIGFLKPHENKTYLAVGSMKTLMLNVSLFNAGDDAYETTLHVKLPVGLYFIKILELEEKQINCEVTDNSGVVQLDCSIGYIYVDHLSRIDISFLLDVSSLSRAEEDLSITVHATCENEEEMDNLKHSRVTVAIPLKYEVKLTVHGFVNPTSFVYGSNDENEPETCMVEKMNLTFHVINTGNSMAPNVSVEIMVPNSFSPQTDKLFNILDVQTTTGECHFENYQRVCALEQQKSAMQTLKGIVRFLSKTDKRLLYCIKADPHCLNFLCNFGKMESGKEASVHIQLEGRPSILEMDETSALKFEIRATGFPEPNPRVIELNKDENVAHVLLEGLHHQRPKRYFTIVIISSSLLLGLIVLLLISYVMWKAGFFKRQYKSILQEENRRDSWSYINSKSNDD
Sequence of ATP-binding cassette sub-family B member 6 (Homo sapiens) (Q9NP58 whole entry, looked up): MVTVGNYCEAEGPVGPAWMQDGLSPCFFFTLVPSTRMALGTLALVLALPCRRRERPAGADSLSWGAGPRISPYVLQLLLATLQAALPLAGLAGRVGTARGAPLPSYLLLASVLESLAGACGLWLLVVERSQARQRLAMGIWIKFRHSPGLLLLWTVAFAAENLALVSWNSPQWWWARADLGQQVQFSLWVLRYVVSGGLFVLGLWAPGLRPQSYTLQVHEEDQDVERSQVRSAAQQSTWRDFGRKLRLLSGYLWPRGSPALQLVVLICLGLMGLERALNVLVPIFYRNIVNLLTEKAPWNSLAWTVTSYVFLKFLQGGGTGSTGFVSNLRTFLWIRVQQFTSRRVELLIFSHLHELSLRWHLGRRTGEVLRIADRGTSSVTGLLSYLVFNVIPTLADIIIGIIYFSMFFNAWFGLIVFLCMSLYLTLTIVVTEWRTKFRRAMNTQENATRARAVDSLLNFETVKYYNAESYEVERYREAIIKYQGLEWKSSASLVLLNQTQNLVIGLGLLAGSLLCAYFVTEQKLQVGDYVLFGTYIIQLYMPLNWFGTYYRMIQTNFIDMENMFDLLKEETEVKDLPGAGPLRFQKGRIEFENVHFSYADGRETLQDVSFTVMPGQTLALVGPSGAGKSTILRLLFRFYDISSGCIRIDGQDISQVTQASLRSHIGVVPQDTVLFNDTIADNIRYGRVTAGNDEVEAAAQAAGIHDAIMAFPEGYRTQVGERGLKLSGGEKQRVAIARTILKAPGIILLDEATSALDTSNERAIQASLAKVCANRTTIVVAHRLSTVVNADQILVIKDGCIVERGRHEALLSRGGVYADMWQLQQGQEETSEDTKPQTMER
Sequence of Beta-2 adrenergic receptor (Homo sapiens) (P07550 whole entry, looked up): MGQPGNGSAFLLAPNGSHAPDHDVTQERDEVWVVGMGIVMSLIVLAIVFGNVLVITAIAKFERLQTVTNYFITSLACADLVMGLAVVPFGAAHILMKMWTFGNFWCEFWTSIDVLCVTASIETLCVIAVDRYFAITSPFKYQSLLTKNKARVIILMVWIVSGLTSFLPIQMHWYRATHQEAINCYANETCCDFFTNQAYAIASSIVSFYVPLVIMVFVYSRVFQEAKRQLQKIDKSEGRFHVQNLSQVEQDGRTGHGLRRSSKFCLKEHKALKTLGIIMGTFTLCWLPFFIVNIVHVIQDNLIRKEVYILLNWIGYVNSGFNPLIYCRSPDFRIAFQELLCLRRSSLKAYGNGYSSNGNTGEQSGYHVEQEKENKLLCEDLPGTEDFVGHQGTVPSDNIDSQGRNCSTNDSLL
Sequence of Beta-adrenergic receptor kinase 1 (Homo sapiens) (P25098 whole entry, looked up): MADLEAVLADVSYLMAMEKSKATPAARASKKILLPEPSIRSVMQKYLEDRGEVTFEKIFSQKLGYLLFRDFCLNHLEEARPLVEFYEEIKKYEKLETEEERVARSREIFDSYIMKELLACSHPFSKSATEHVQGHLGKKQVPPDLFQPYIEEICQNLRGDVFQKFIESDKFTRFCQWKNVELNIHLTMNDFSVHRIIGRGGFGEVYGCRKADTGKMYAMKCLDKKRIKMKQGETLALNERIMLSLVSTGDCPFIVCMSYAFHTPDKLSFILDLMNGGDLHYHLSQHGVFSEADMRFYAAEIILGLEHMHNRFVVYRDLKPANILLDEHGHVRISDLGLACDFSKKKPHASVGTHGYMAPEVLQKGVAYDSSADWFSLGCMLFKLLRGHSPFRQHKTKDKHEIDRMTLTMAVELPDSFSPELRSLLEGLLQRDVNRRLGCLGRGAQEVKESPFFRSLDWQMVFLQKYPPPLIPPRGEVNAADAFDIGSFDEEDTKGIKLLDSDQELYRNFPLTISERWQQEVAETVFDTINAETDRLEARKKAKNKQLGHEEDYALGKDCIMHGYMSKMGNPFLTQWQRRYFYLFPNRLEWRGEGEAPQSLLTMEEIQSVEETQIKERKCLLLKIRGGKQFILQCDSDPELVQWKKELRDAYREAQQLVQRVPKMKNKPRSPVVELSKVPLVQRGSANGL

With `COc1ccc(N2C(=O)C3C(C2=O)C(C(=O)c2ccccc2)N2CCCC32)cc1` (stereo not drawn), the percent of DMSO control GFP in test [1] was 98.6% (inactive). In addition, the GFP response vs DMSO in test [2] is 107% (inactive); in [4], 122% (inactive). For the same compound, the percent response of DMSO control in test [3] was 84.4% (inactive). Besides, in test [5], the GFP response, % of DMSO is 95.7% (inactive). Besides, in test [6], the double positive events was determined as 61.2%. Besides, the vesicle binding response in test [6] is 241% (inactive). Besides, the inhibition is -20.9% (inactive) in test [7], 4.51% (inactive) in [11] and -7% (inactive) in test [15]. For the same compound, in test [8], the superoxide response (% of plate) was 102% (inactive). Moreover, in test [9], the aptamer binding inhibition was 5% (inactive). In addition, the response in test [10] is 37.4% (inactive); in test [12], -0.56% (inactive). The binding (% of control) in [13] was 100% (inactive). Moreover, the efflux inhibition (fraction of control) in [14] is -0.24 (inactive). The differentiation response in test [16] is 12% (inactive).
As to `Oc1[nH]c2ccccc2c1C1=NCCCC1`, in test [1], the percent of DMSO control GFP was 102% (inactive). The GFP response vs DMSO in test [2] is 105% (inactive); in [4], 99.4% (inactive). In addition, the percent response of DMSO control in test [3] was 96% (inactive). In addition, in test [5], the GFP response, % of DMSO was 106% (inactive). For the same compound, the double positive events in [6] was 63.2%. Moreover, in test [6], the vesicle binding response was 161% (inactive). In addition, the inhibition was -3.18% (inactive) in test [7], -15.4% (inactive) in [11] and 11% (inactive) in test [15]. Besides, the superoxide response (% of plate) in test [8] is 84.9% (inactive). Further, in test [9], the aptamer binding inhibition was 8% (inactive). The response in test [10] was 17.8% (inactive); in test [12], 1.51% (inactive). The binding (% of control) in test [13] was 102% (inactive). Moreover, in test [14], the efflux inhibition (fraction of control) is -0.12 (inactive). In addition, the differentiation response in test [16] is 0% (inactive).
For the compound `Cc1ccc(S(=O)(=O)NC(C(=O)Oc2ccc3c(C(F)(F)F)cc(=O)oc3c2)c2ccccc2)cc1` (stereo not drawn), the percent of DMSO control GFP in [1] was 98.1% (inactive). The GFP response vs DMSO in test [2] is 102% (inactive); in [4], 115% (inactive). Besides, in [3], the percent response of DMSO control was 100% (inactive). The GFP response, % of DMSO in test [5] is 107% (inactive). Further, the double positive events in [6] was determined as 62.2%. Besides, the vesicle binding response in test [6] is 183% (inactive). Moreover, the inhibition in [7] is -6.23% (inactive); in test [11] it was 59.2% (active); in test [15] it was -3% (inactive). Further, the superoxide response (% of plate) in test [8] is 106% (inactive). Moreover, in test [9], the aptamer binding inhibition was -1% (inactive). In addition, the response in test [10] was 5.6% (inactive); in test [12], -16.5% (inactive). Besides, the binding (% of control) in test [13] is 92.6% (inactive). Also, the efflux inhibition (fraction of control) in [14] was 0.12 (inactive). The differentiation response in test [16] was 0.92% (inactive).
Regarding `O=C(/C=C/c1ccc2c(c1)OCCCO2)c1ccc2ccccc2c1O`, the percent of DMSO control GFP in [1] is 97.3% (inactive). For the same compound, the GFP response vs DMSO in test [2] is 102% (inactive); in test [4], 112% (inactive). Moreover, the percent response of DMSO control in [3] is 99.6% (inactive). For the same compound, the GFP response, % of DMSO in test [5] is 109% (inactive). The double positive events in test [6] turned out to be 59.6%. The vesicle binding response in [6] was 215% (inactive). The inhibition in test [7] is -76.9% (inactive); in test [11] it was -2.45% (inactive); in test [15], 6% (inactive). Moreover, in test [8], the superoxide response (% of plate) was 102% (inactive). The aptamer binding inhibition in [9] is 8% (inactive). Further, the figures for the response in test [10] and in [12] were -12.2% (inactive) and 2.01% (inactive), respectively. In addition, the binding (% of control) in [13] is 98.5% (inactive). The efflux inhibition (fraction of control) in test [14] is 0.04 (inactive). For the same compound, the differentiation response in [16] was -7.94% (inactive).

As a reminder, the inhibition is the relative decrease from the control value, in per cent.

The values are drawn from PubChem BioAssay.
